# Results published in the supplement of paper PMC8728848.
# The full list was thinned out, with the strongest signals kept by preference.
# B1: T7P4 (Tuber borchii) (protein)
# chain: GSHIGPYMSFYASSEDVRTIEEGGRTWLVGRARRADGSWQDIKLDLDNIIGNRDGHLTWGEQNFTQSASDIRFNFEGSNVPVLRAKLRNAAGGEQESDLNLGERLTNNNGDLVFN
# B2: LTL (Lotus tetragonolobus), P19664 (protein)
# chain: VSFNYTEFKDDGSLILQGDAKIWTDGRLAMPTDPLVNNPKTTRSAGRALYATPVPIWDSATGNVASFVTSFNFLFVIRELKYTPTDGLVFFLAPVGTEIPSGSTGGFLGIFDGSNGFNQFVAVEFDSYHNIWDPKSLRSSHVGIDVNSIMSLKAVNWNRVSGSLEKATIIYDSQTNILSVVMTSQNGQITTIYGTIDLKTVLPEKVSVGFSATTGNPEREKHDIYSWSFTSTLKEPEEQA
# What was measured:
# Test in all cases: glycan array binding signal (z-score within array); higher = stronger binding
# Conditions in all cases: glycan notation: IUPAC condensed, linker removed
# [1] = target: Fuc(a1-2)Gal(b1-3)GalNAc(b1-3)Gal(b1-4)Glc
# Procedure, shortened: (§1)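 The Consortium for Functional Glycomics database supplied 3228 glycan arrays, of which those lacking an available protein sequence were dropped. The binding signal, a within-array Z-score, was averaged across arrays of the same protein sequence and across linkers. Negative scores can be read as non-binding.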
# [2] = target: Fuc(a1-2)Gal(b1-3)GlcNAc(b1-3)Gal(b1-4)Glc
# Procedure, shortened: as §1
# Fuc(a1-2)Gal(b1-4)GlcNAc = target: Fuc(a1-2)Gal(b1-4)GlcNAc
# Procedure, shortened: as §1
# Gal(a1-3)Gal(b1-4)Glc = target: Gal(a1-3)Gal(b1-4)Glc
# Procedure, shortened: as §1
# [3] = target: Gal(b1-3)GalNAc(b1-3)Gal(b1-4)Glc
# Procedure, shortened: as §1
# [4] = target: Gal(b1-3)[Fuc(a1-4)]GlcNAc(b1-3)Gal(b1-4)GlcNAc
# Procedure, shortened: as §1
# [5] = target: Gal(b1-3)[Neu5Ac(a2-6)]GalNAc
# Procedure, shortened: as §1
# [6] = target: Gal(b1-3)[Neu5Ac(a2-6)]GlcNAc(a1-4)Gal(b1-4)Glc
# Procedure, shortened: as §1
# [7] = target: Gal(b1-3)[Neu5Ac(a2-6)]GlcNAc(b1-6)Gal(b1-4)Glc
# Procedure, shortened: as §1
# [8] = target: Gal(b1-3)[Neu5Ac(b2-6)]GalNAc
# Procedure, shortened: as §1
# [9] = target: Gal(b1-4)GlcNAc(b1-3)Gal(b1-4)Glc
# Procedure, shortened: as §1
# [10] = target: Gal(b1-4)GlcNAc(b1-6)GalNAc
# Procedure, shortened: as §1
# Gal3S(b1-4)Glc = target: Gal3S(b1-4)Glc
# Procedure, shortened: as §1
# Gal4S(b1-4)GlcNAc = target: Gal4S(b1-4)GlcNAc
# Procedure, shortened: as §1
# GalNAc(a1-3)Gal = target: GalNAc(a1-3)Gal
# Procedure, shortened: as §1
# [11] = target: GlcNAc(b1-2)Gal(b1-3)GlcNAc
# Procedure, shortened: as §1
# [12] = target: Man(a1-2)Man(a1-3)[Man(a1-6)]Man(a1-6)[Man(a1-2)Man(a1-3)]Man(b1-4)GlcNAc(b1-4)GlcNAc
# Procedure, shortened: as §1
# [13] = target: Man(a1-3)[Man(a1-6)]Man(a1-6)[Man(a1-2)Man(a1-3)]Man(b1-4)GlcNAc(b1-4)GlcNAc
# Procedure, shortened: as §1
# [14] = target: Man(a1-3)[Man(a1-6)]Man(b1-4)GlcNAc(b1-4)GlcNAc
# Procedure, shortened: as §1
# [15] = target: Neu5Ac(a2-3)Gal(b1-4)GlcNAc6S
# Procedure, shortened: as §1
# [16] = target: Neu5Ac(a2-3)Gal6S(b1-4)GlcNAc
# Procedure, shortened: as §1
# [17] = target: Neu5Ac(a2-8)Neu5Ac(a2-8)Neu5Ac(a2-8)Neu5Ac(a2-3)[GalNAc(b1-4)]Gal(b1-4)Glc
# Procedure, shortened: as §1
# [18] = target: Fuc(a1-2)Gal(b1-3)[Fuc(a1-4)]GlcNAc(b1-2)Man(a1-3)[Fuc(a1-2)Gal(b1-3)[Fuc(a1-4)]GlcNAc(b1-2)Man(a1-3)]Man(b1-4)GlcNAc(b1-4)GlcNAc
# Procedure, shortened: as §1
# [19] = target: Fuc(a1-2)Gal(b1-3)[Fuc(a1-4)]GlcNAc(b1-3)[Gal(b1-4)GlcNAc(b1-6)]Gal(b1-4)Glc
# Procedure, shortened: as §1
# [20] = target: Fuc(a1-2)Gal(b1-4)GlcNAc6S
# Procedure, shortened: as §1
# [21] = target: Fuc(a1-2)Gal(b1-4)[Fuc(a1-3)]GlcNAc
# Procedure, shortened: as §1
# Fuc(a1-2)GlcNAc = target: Fuc(a1-2)GlcNAc
# Procedure, shortened: as §1
# [22] = target: Fuc(a1-2)[Gal(a1-3)]Gal(b1-3)GalNAc
# Procedure, shortened: as §1
# [23] = target: Fuc(a1-2)[Gal(a1-3)]Gal(b1-4)Glc
# Procedure, shortened: as §1
# [24] = target: Fuc(a1-2)[Gal(a1-3)]Gal(b1-4)GlcNAc(b1-6)GalNAc
# Procedure, shortened: as §1
# [25] = target: Fuc(a1-2)[GalNAc(a1-3)]Gal
# Procedure, shortened: as §1
# [26] = target: Fuc(a1-2)[GalNAc(a1-3)]Gal(b1-4)GlcNAc(b1-3)GalNAc
# Procedure, shortened: as §1
# [27] = target: Fuc(a1-3)[Gal(b1-4)]GlcNAc(b1-3)Gal(b1-4)[Fuc(a1-3)]GlcNAc(b1-3)Gal(b1-4)[Fuc(a1-3)]GlcNAc
# Procedure, shortened: as §1
# [28] = target: Fuc(a1-3)[Gal3S(b1-4)]Glc6S
# Procedure, shortened: as §1
# Gal(b1-3)GalNAc(b1-3)Gal = target: Gal(b1-3)GalNAc(b1-3)Gal
# Procedure, shortened: as §1
# [29] = target: Gal(b1-3)GalNAc(b1-3)Gal(a1-4)Gal(b1-4)Glc
# Procedure, shortened: as §1
# Gal(b1-4)Gal = target: Gal(b1-4)Gal
# Procedure, shortened: as §1
# [30] = target: Gal(b1-4)GlcNAc(b1-3)Gal(b1-4)GlcNAc(b1-3)Gal(b1-4)GlcNAc(b1-2)Man(a1-3)[Gal(b1-4)GlcNAc(b1-3)Gal(b1-4)GlcNAc(b1-3)Gal(b1-4)GlcNAc(b1-2)Man(a1-6)]Man(b1-4)GlcNAc(b1-4)GlcNAc
# Procedure, shortened: as §1
# [31] = target: Gal(b1-4)GlcNAc(b1-3)Gal(b1-4)GlcNAc(b1-3)Gal(b1-4)GlcNAc(b1-3)Gal(b1-4)GlcNAc(b1-2)Man(a1-3)[Gal(b1-4)GlcNAc(b1-3)Gal(b1-4)GlcNAc(b1-3)Gal(b1-4)GlcNAc(b1-3)Gal(b1-4)GlcNAc(b1-2)Man(a1-6)]Man(b1-4)GlcNAc(b1-4)GlcNAc
# Procedure, shortened: as §1
# [32] = target: Gal(b1-4)GlcNAc(b1-3)Gal(b1-4)GlcNAc(b1-3)GalNAc
# Procedure, shortened: as §1
# [33] = target: Gal(b1-4)GlcNAc(b1-3)Gal(b1-4)GlcNAc(b1-3)[Gal(b1-4)GlcNAc(b1-3)Gal(b1-4)GlcNAc(b1-6)]GalNAc
# Procedure, shortened: as §1
# Gal3S(b1-3)GalNAc = target: Gal3S(b1-3)GalNAc
# Procedure, shortened: as §1
# [34] = target: Gal3S(b1-4)[Fuc(a1-3)]GlcNAc6S
# Procedure, shortened: as §1
# Gal3S6S(b1-4)GlcNAc = target: Gal3S6S(b1-4)GlcNAc
# Procedure, shortened: as §1
# Gal6S(b1-4)Glc = target: Gal6S(b1-4)Glc
# Procedure, shortened: as §1
# Gal6S(b1-4)GlcNAc = target: Gal6S(b1-4)GlcNAc
# Procedure, shortened: as §1
# [35] = target: GalNAc(b1-4)GlcNAc(b1-2)Man(a1-3)[GalNAc(b1-4)GlcNAc(b1-2)Man(a1-6)]Man(b1-4)GlcNAc(b1-4)GlcNAc
# Procedure, shortened: as §1
# [36] = target: GlcNAc(b1-2)Man(a1-3)[GlcNAc(b1-2)Man(a1-6)]Man(b1-4)GlcNAc(b1-4)GlcNAc
# Procedure, shortened: as §1
binder,measurement,setting,value
B1,glycan array binding signal (z-score),[1],6.04
same,glycan array binding signal (z-score),[2],5.88
same,glycan array binding signal (z-score),Fuc(a1-2)Gal(b1-4)GlcNAc,-0.207
same,glycan array binding signal (z-score),Gal(a1-3)Gal(b1-4)Glc,-0.222
same,glycan array binding signal (z-score),[3],5.7
same,glycan array binding signal (z-score),[4],-0.207
same,glycan array binding signal (z-score),[5],-0.213
same,glycan array binding signal (z-score),[6],5.89
same,glycan array binding signal (z-score),[7],5.74
same,glycan array binding signal (z-score),[8],-0.16
same,glycan array binding signal (z-score),[9],2.77
same,glycan array binding signal (z-score),[10],-0.221
same,glycan array binding signal (z-score),Gal3S(b1-4)Glc,-0.008
same,glycan array binding signal (z-score),Gal4S(b1-4)GlcNAc,-0.202
same,glycan array binding signal (z-score),GalNAc(a1-3)Gal,-0.215
same,glycan array binding signal (z-score),[11],0.204
same,glycan array binding signal (z-score),[12],-0.213
same,glycan array binding signal (z-score),[13],-0.223
same,glycan array binding signal (z-score),[14],-0.226
same,glycan array binding signal (z-score),[15],-0.208
same,glycan array binding signal (z-score),[16],-0.213
same,glycan array binding signal (z-score),[17],-0.223
B2,glycan array binding signal (z-score),[1],0.013
same,glycan array binding signal (z-score),[18],0.157
same,glycan array binding signal (z-score),[19],-0.265
same,glycan array binding signal (z-score),Fuc(a1-2)Gal(b1-4)GlcNAc,0.463
same,glycan array binding signal (z-score),[20],-0.057
same,glycan array binding signal (z-score),[21],4.58
same,glycan array binding signal (z-score),Fuc(a1-2)GlcNAc,2.03
same,glycan array binding signal (z-score),[22],0.102
same,glycan array binding signal (z-score),[23],-0.211
same,glycan array binding signal (z-score),[24],-0.201
same,glycan array binding signal (z-score),[25],-0.25
same,glycan array binding signal (z-score),[26],-0.219
same,glycan array binding signal (z-score),[27],8.86
same,glycan array binding signal (z-score),[28],0.757
same,glycan array binding signal (z-score),Gal(b1-3)GalNAc(b1-3)Gal,-0.295
same,glycan array binding signal (z-score),[29],0.007
same,glycan array binding signal (z-score),[4],-0.389
same,glycan array binding signal (z-score),[5],-0.277
same,glycan array binding signal (z-score),Gal(b1-4)Gal,-0.131
same,glycan array binding signal (z-score),[30],3.1
same,glycan array binding signal (z-score),[31],0.014
same,glycan array binding signal (z-score),[32],2.04
same,glycan array binding signal (z-score),[33],2.93
same,glycan array binding signal (z-score),Gal3S(b1-3)GalNAc,-0.003
same,glycan array binding signal (z-score),[34],-0.287
same,glycan array binding signal (z-score),Gal3S6S(b1-4)GlcNAc,0.068
same,glycan array binding signal (z-score),Gal6S(b1-4)Glc,-0.131
same,glycan array binding signal (z-score),Gal6S(b1-4)GlcNAc,-0.022
same,glycan array binding signal (z-score),[35],1.48
same,glycan array binding signal (z-score),[36],-0.3
